Inconclusive results are not listed. Calls of active or inactive are those of the source. The call rests on the fitted dose curve; in most records, active means well fitted cell-killing curve with a large enough effect; inconclusive means small, poorly fitted or top-dose-only effect, or effect the other way; inactive means no such curve, though single readings can be large or run the other way.
Potency means the concentration at half of the fitted maximal effect.

In this assay the test system is PA-1. The assay can be described thus: Confirmatory qHTS for gynecologic anti-cancer compounds from libraries of approved drugs and bioactive compounds. Further: nearly all actives have a fitted effect of over 55% in size. Conditions: gynecologic cancer cell panel viability, ATPlite luminescence, 48 h; series mostly up to 57.6 µM. Put shortly: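 1,000 cells/well; 16 h pre-incubation 37 C, 5% CO2; pin-transferred cpd in DMSO, 11 conc (1:3), 57.5 uM–0.977 nM; 48 h; ATPlite, 15 min RT; luminescence → IC50.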
In general terms: In qHTS, concentration-response curves come from the screen itself.
Turning to `COc1cc(N2CCC(N3CCN(C)CC3)CC2)ccc1Nc1ncc(Cl)c(Nc2ccccc2S(=O)(=O)C(C)C)n1`, the Potency is 3.43 µM (active). The value for `CN(C[C@@H]1COCCO1)S(=O)(=O)Nc1ccc2ccc3ncc(-c4cnn(C)c4)cc3c(=O)c2c1` was 17.2 µM (active); that for `Cc1cnc(Nc2cccc(CN3CCOCC3)c2)nc1Nc1cccc(S(=O)(=O)NC(C)(C)C)c1` was 3.85 µM (active); that for `Cc1cc(Nc2nc(N[C@@H](C)c3ncc(F)cn3)ncc2Cl)n[nH]1` was 3.85 µM (active). With `COc1cc(F)c(F)c(Nc2ccc(I)cc2F)c1NS(=O)(=O)C1(CC(O)CO)CC1` (configuration not stated), the Potency entry is “inactive”. Turning to `O=C(Nc1cccnc1)N1CCC(Cc2cccc(Oc3ccc(C(F)(F)F)cn3)c2)CC1`, the Potency was 6.85 µM (active). Turning to `Cc1c(C)n(Cc2ccc(-c3ccccc3C(=O)O)cc2)c2ccc(C(=O)N[C@@H](C)c3ccc([N+](=O)[O-])cc3)cc12`, the Potency result was “inactive”. The value for `CCN(CC)CCCC(C)Nc1ccnc2cc(Cl)ccc12` (configuration not stated) was “inactive”; that for `CO[C@@]12[C@H](COC(N)=O)C3=C(C(=O)C(C)=C(N)C3=O)N1C[C@@H]1N[C@@H]12` was “inactive”. The value for `CCOc1cc2ncc(C#N)c(Nc3ccc(F)c(Cl)c3)c2cc1NC(=O)/C=C/CN(C)C` was 17.2 µM (active); that for `CC(=O)O[C@H]1C(=O)[C@@]2(C)[C@H]([C@H](OC(=O)c3ccccc3)[C@]3(O)C[C@H](OC(=O)[C@H](O)[C@@H](NC(=O)c4ccccc4)c4ccccc4)C(C)=C1C3(C)C)[C@]1(OC(C)=O)CO[C@@H]1C[C@@H]2O` was 0.0092 µM (active); that for `O=C(NOC[C@H](O)CO)c1ccc(F)c(F)c1Nc1ccc(I)cc1F` was 3.85 µM (active).

The values are drawn from PubChem BioAssay AID1345085 (National Center for Advancing Translational Sciences (NCATS), 2018).
